An excerpt weighted towards active compounds, which were near 5.3% of everything screened.
Vaccinia Venus – qHTS for Stage-Specific Inhibitors of Vaccinia Orthopoxvirus: Venus Reporter Primary qHTS | Potency, µM (top dose mostly 36.5 µM), for the others: at the highest dose activity change, negative = inhibition, most hits filed as inhibitors | 330,000 tested, 0.46% active | AID 720580, 2013 | Vaccinia virus Venus reporter expression, fluorescence; calls by dose curve; tested in A549 cells; note: nearly all actives have a fitted effect of over 30% in size
Lassa entry inh – qHTS for Inhibitors of binding or entry into cells for Lassa Virus. Lassa virus pseudotype entry inhibition, cell reporter. Potency, µM (titrated, usually from 37.9 µM), for the others: at the top dose activity change, negative = inhibition, usual class: inhibitors. 300,000 tested, 1.2% active; calls by dose curve; tested in HEK293 cells; note: nearly all actives have a fitted effect of over 50% in size
MARV entry inh – qHTS for inhibitors of binding or entry into cells for Marburg Virus; Marburg virus pseudotyped entry inhibition, cell reporter; Potency, µM (series often up to 37.8 µM), inactives show at the highest dose activity change, negative = inhibition, hits mostly inhibitors; AID 540276, 2011; 300,000 tested, 1.8% active; calls by dose curve; tested in HEK293 cells
FMDV inh – High Throughput Screening for Foot and Mouth Disease Virus Antivirals; Potency, µM (series often up to 57.9 µM), for the others: top-dose activity change, negative = inhibition, usual class: inhibitors; FMDV antiviral cell-based qHTS; 410,000 tested, 1.2% active; AID 1159524, 2015; calls by dose curve; tested in HEK293T cells; note: read-out not given here; nearly all actives have a fitted effect of over 45% in size
HCV inh – qHTS Assay for Inhibitors of Hepatitis C Virus (HCV); 340,000 tested, 3.4% active; Potency, µM (series often up to 41.8 µM), for the others: at the top dose activity change, negative = inhibition, most hits filed as inhibitors; AID 651820, 2012; Huh7.5.1 HCVcc-Cre infection, luciferase reporter, 44 h; active = well fitted inhibition curve with a large enough effect; inconclusive = small, poorly fitted or top-dose-only effect, or another doubt; inactive = no such curve, though single readings can be large or run the other way
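Luciferase read-out (15 sec integration) after a 15 min room-temperature substrate step quantifies HCVcc-Cre infection. Cells, 1,000 per well, had compound added 4 h post-plating, then virus at ~0.5 moi, and were cultured 44 h.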
VACV mCherry inh – qHTS for Stage-Specific Inhibitors of Vaccinia Orthopoxvirus: mCherry Reporter Primary qHTS. 310,000 tested, 0.63% active. AID 720579, 2013. Vaccinia virus mCherry reporter infection, fluorescence. Potency, µM (highest dose often 36.5 µM), without a hit: top-dose activity change, negative = inhibition, hits mostly inhibitors; calls by dose curve; tested in A549 cells; note: nearly all actives have a fitted effect of over 35% in size
* marks the source's active call; other numbers are inactive results; i = inactive; u = inconclusive; x = no result given; [ ] = dose if it differs, or a comment. % is set by controls: 0 for no effect and ±100 for the full control effect; potency is the fitted concentration of half-maximal effect.

SMILES	Vaccinia Venus	Lassa entry inh	MARV entry inh	FMDV inh	HCV inh	VACV mCherry inh
Cc1cnc(-n2ncc(C(=O)NCc3cccnc3)c2C)nc1-c1ccc(F)cc1	-29%	x	x	-26%	x	u
COc1cc(C#Cc2c(-c3cncn3C)n(C)c3ccc(-c4cc(OC)c(OC)c(OC)c4)cc23)cc(OC)c1	11µM*	x	x	-11%	11µM*	u
O=C(Nc1nnc(C2CC2)o1)c1ccc(S(=O)(=O)N2CCCc3ccccc32)cc1	-28%	x	3%	0%	-12%	u
COc1ccc(OC)c(NC(=O)CSc2ncnc3c2cnn3-c2ccccc2Cl)c1	x	u	1.8µM*	7.9µM*	0.89µM*	x
COc1ccc(Cl)cc1C(=O)Nc1ccc(NC(C)=O)cc1	-13%	-20%	2%[46.1 µM]	8%	u	-20%
Cc1nc2c(=O)n(C)c(=O)n(C)c2nc1Cl	-21%	u	8.2µM*	u	14µM*	u
CNC(=O)Oc1ccc(-c2cn3cc(C)ccc3n2)cc1	-10%	0.32µM*	0.65µM*	13µM*	u	-29%
CCN(CC)S(=O)(=O)c1ccc(N2CCN(CCOc3ccc(OC)cc3)CC2)nc1	-13%	-20%[46.1 µM]	11µM*	9%	u	u
CC1=C(c2ccc(Cl)cc2)S(=O)(=O)NC1=NCCCN1CCN(c2cc(C)ccc2C)CC1	11µM*	-17%[46.1 µM]	-12%[46.1 µM]	u	x	10µM*
O=[N+]([O-])c1cc(O)c2ncccc2c1	1µM*	u	u	-22%	0.56µM*	1µM*
Cc1ccc(C(C)C)c(OCC(O)CN2CCN(c3ccccc3F)CC2)c1 (stereo not given)	-22%	24%[46.1 µM]	x	-25%	x	-19%
Cc1ccc(S(=O)(=O)CCC(=O)c2cccc([N+](=O)[O-])c2)cc1	-22%	u	u	25µM*	u	-5%
CC(C)(CNC(=O)c1cnn(-c2nccc(-c3cc4ccccc4o3)n2)c1C1CC1)N1CCOCC1	-1%	x	x	6%	x	0%
[O-][n+]1onc2c1CCc1c-2nn(-c2ccccc2Cl)[n+]1[O-]	1.3µM*	u	u	x	-2%	1µM*
Cc1nc(-c2cccc(NC(=O)c3ccc(-n4cccn4)cc3)c2)cs1	x	x	x	u	11µM*	x
Cc1nc(C)c(C(=O)NCc2nc(-c3cccc(NC(=O)c4ccccn4)c3)oc2C)s1	-29%	x	x	-21%	x	u
CCN(CC)CCN(C(=O)c1ccco1)c1nc2ccc(Cl)cc2s1	-1%	13%[46.1 µM]	x	8%	x	-8%
CC[n+]1c(/C=C/N(C)c2ccccc2)n(-c2ccccc2)c2ccc(-c3nc4ccccc4s3)cc21	4.5µM*	2.5µM*	u	6.3µM*	5.6µM*	u
CC1(c2nnnn2-c2ccc3c(c2)OCCO3)CCC(=O)N1CCCn1ccnc1 (stereo not given)	11%	x	x	-7%	x	8%
Cc1nc2ccccc2cc1OCc1ccccc1	x	-21%	-10%	-28%	10µM*	x
CCN(CC)CCCN(C(=O)c1ccco1)c1nc(-c2ccc(C)cc2)cs1	-5%	u	8.9µM*	2%	u	u
Cc1cccc(N(C)C(=O)CN(C)S(=O)(=O)c2ccc3[nH]c4c(c3c2)CCCC4)c1	-16%	u	x	-7%	x	-20%
CC(C)(c1ccccc1)c1ccc(OCCCN2CCNCC2)cc1	0%	u	u	0%	8.9µM*	-18%
CC(=O)N1CCCc2cc(S(=O)(=O)N3CCC(C(=O)N(Cc4ccccc4)C(C)C)CC3)ccc21	-8%	-11%[46.1 µM]	x	u	x	2%
Cc1ccc(C(=O)Nc2nc(-c3ccccn3)cs2)s1	x	x	x	-13%	u	x
SMILES	Vaccinia Venus	Lassa entry inh	MARV entry inh	FMDV inh	HCV inh	VACV mCherry inh
O=C(NCCc1csc(-c2ccc(C(F)(F)F)cc2)n1)c1ccc(F)c(F)c1	-12%	-26%[46.1 µM]	x	20µM*	x	-16%
C=CCN1C(=O)C(CC(=O)Nc2ccc(OCCC)cc2)N(CCCN2CCN(Cc3ccccc3)CC2)C1=S (stereo not given)	11µM*	u	u	u	10µM*	u
CN(c1ccccc1)S(=O)(=O)c1cccc(NC(=O)CCNC(=O)c2ccccc2)c1	x	x	x	u	-20%	x
CN1C2CCC1CC(OC(c1ccccc1)c1ccc(Cl)cc1)C2 (stereo not given)	x	x	3.2µM*	x	x	x
NC(=NCc1ccc(Cl)c(Cl)c1)NC(=O)c1nc(Cl)c(N)nc1N	x	x	2.5µM*	x	x	x
CS(=O)(=O)c1ccc(NC(=O)COc2ccccc2C(=O)Nc2ccccc2)cc1	-17%	x	x	x	x	-15%
Cc1c(C(=O)NCC(C)(C)N2CCOCC2)cnn1-c1ncc2c(n1)-c1ccccc1CC2	-5%	x	x	1%	x	0%
CCOCCCNC(=O)C1CCN(c2nc3ccc(C)cc3[nH]2)CC1	-12%	7%[46.1 µM]	x	26%	x	-10%
COc1ccc(Nc2ncnc3scc(-c4ccc(OC)cc4)c23)cc1	-29%	u	7.3µM*	u	6.3µM*	u
O=C(NCc1ccccc1)Nc1cccn(Cc2ccccc2F)c1=O	-11%	-9%	u	-12%	-19%	-5%
COc1ccc(C[C@@H]2C(=O)N[C@H](C)C(=O)N(C)[C@@H]3Cc4ccc(cc4)Oc4cc(ccc4O)C[C@H](C(=O)N[C@@H](C)C(=O)N[C@H](C)C(=O)N2C)N(C)C3=O)cc1	0.28µM*	x	x	x	x	158µM*
COc1ccc(CCN(C)c2ncnc3sccc23)cc1OC	x	x	x	28µM*	10µM*	x
Cc1ccc(C(=O)CCS(=O)(=O)c2ccc(Br)cc2)cc1	-8%	u	15%[46.1 µM]	11%	10%	-8%
COc1ccc(/C(C)=N/Nc2ccc(C(=O)O)cc2)c(OC)c1	-12%	u	u	49%	33%	-13%
Nc1nc(NCCc2ccc(O)cc2)nc2nc(-c3ccco3)nn12	-11%	x	x	38%	x	-24%
COc1ccc(NC(=O)c2ccccn2)cc1	-12%	u	u	11µM*	6%	x
NNC(=O)C1CC1c1ccccc1 (stereo not given)	-8%	u	u	-19%	38%	i
Cc1cccc(N2CCN(C(=O)c3ccc4nc(-c5ccco5)c(-c5ccco5)nc4c3)CC2C)c1 (stereo not given)	x	u	u	25µM*	10µM*	x
COc1cccc(NC(=O)CN(c2cccc(F)c2)S(C)(=O)=O)c1	-7%	-7%	17%	x	8.9µM*	-12%
CCN=C1S/C(=C\c2cc(OCC)c(O)cc2Br)C(=O)N1CC	u	u	u	32µM*	u	u
CCOC(=O)CNC(=O)CSc1ncnc2c1cnn2-c1ccc(OC)cc1	-23%	u	11µM*	0%	-4%	x

Screens from PubChem.
